In PubChem BioAssay:
Inconclusive results are not listed. Active and inactive are the calls of the source.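 Rule for the calls, unless noted: active = binding below the plate cutoff, the plate median minus 3 SD, with a reading above zero; inconclusive = below the plate cutoff but reading exactly zero; inactive = the rest.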

Assays:
[1] = yeast TOR pathway RPL19A-GFP modulators, primary screen, cell-based, S. cerevisiae, multiplex flow cytometry (AID 1862; in the data active = percent of DMSO control GFP below about 86%;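 note: lower values mimic rapamycin by blocking the RPL19A rise seen in DMSO cells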); details: S. cerevisiae RPL19A-GFP strain, flow cytometry fluorescence, 3 h; at 10 µM; stronger effect = lower value
[2] = modulators of MEP2-GFP levels in yeast, primary screen, S. cerevisiae, multiplex flow cytometry (AID 1867;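 active = GFP response, as percent of the DMSO control, above the screen-wide mean plus 3 SD, about 139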;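 note: median GFP channel fluorescence of barcode-gated MEP2-GFP cells measured by flow cytometry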); details: S. cerevisiae MEP2-GFP strain, 3 h, at 10 µM, stronger effect = higher value, 100% means same as DMSO wells
[3] = modulators of CIT2-GFP expression in yeast, primary screen, S. cerevisiae, GFP fusion, multiplex flow cytometry (AID 1870;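 active = percent response above a set limit, the screen-wide mean plus 3 SD, cut at about 130% in these data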;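 note: barcoded CIT2-GFP strain pooled with four other GFP strains with rapamycin as positive control; median GFP fluorescence per well over plate mean of DMSO wells so 100% = DMSO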); details: 3 h, at 10 µM, stronger effect = higher value
[4] = modulators of LAP4-GFP expression in yeast, primary screen, S. cerevisiae, multiplex flow cytometry (AID 1873;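 active = GFP signal, as percent of the solvent control, above the screen mean plus 3 SD, about 149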); details: 3 h, at 10 µM, stronger effect = higher value
[5] = modulators of AGP1-GFP expression in yeast TOR pathway, primary screen, cell-based, multiplex flow cytometry, S. cerevisiae (AID 1887;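 active = GFP signal above the screen-wide mean plus 3 SD, that is over about 124.5% of the solvent control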;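 note: AGP1-GFP fusion strain of S. cerevisiae within a five-strain barcoded multiplex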); details: 3 h, at 10 µM, stronger effect = higher value
[6] = inhibitors of CD8+ T cell-vesicle binding, pilot screen, LFA-1/ICAM-1 modulator project, MLPCN validation set, flow cytometry (AID 2523;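 active = response below a set limit, under 55% cells CD8-positive and vesicle-bound, and CD8 cells' 90th-percentile brightness under 279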;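 for vesicle binding response: mean PE anti-B7-1 fluorescence of CD8+ cells relative to row control; 100% = QL9-loaded vesicles with DMSO vehicle in the same plate row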); details: 2C mouse CD8+ T cells, at 7 µM, stronger effect = lower value; double positive events: measured here: CD8+/vesicle+ event percentage
[7] = biological target: Integrin beta-1 (Homo sapiens) + Integrin alpha-4 (Homo sapiens) (UniProt P13612+P05556); test: inhibition of HUTS-21 binding to VLA-4, pilot screen, VLA-4 allosteric modulator project, U937 cells, HUTS-21 mAb, flow cytometry, validation set (AID 2674;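 active = inhibition above 50%, about 3 SD of the validation set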;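 note: antibody binding induced by the VLA-4 ligand LDV present at three times its Kd; 0% = LDV ligand with antibody and no compound and 100% = antibody without LDV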); details: HUTS-21 LIBS mAb binding, at 6.7 µM, stronger effect = higher value, binding induced by LDV ligand
Integrin beta-1 (Homo sapiens) + Integrin alpha-4 (Homo sapiens), sequence (P05556 whole entry, looked up): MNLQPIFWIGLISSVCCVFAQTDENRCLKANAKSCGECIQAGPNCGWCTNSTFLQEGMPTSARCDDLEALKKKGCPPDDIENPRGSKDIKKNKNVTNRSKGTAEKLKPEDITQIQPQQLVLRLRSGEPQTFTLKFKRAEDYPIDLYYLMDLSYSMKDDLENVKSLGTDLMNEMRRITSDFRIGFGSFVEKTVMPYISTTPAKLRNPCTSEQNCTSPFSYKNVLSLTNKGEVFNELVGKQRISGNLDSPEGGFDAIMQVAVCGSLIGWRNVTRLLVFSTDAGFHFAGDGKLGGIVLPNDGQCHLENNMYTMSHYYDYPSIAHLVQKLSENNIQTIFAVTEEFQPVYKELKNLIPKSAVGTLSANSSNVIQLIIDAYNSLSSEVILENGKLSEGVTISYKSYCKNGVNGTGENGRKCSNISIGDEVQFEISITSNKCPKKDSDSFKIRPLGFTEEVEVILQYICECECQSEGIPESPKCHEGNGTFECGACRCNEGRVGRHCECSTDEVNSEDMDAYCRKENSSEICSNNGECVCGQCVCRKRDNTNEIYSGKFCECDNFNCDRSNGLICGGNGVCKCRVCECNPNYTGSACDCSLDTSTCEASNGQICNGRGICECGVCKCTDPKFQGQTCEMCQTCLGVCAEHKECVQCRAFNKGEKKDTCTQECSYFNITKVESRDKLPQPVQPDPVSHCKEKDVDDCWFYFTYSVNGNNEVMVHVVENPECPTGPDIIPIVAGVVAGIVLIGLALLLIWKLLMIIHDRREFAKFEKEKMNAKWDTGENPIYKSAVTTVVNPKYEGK
Integrin beta-1 (Homo sapiens) + Integrin alpha-4 (Homo sapiens), sequence (P13612 whole entry, looked up): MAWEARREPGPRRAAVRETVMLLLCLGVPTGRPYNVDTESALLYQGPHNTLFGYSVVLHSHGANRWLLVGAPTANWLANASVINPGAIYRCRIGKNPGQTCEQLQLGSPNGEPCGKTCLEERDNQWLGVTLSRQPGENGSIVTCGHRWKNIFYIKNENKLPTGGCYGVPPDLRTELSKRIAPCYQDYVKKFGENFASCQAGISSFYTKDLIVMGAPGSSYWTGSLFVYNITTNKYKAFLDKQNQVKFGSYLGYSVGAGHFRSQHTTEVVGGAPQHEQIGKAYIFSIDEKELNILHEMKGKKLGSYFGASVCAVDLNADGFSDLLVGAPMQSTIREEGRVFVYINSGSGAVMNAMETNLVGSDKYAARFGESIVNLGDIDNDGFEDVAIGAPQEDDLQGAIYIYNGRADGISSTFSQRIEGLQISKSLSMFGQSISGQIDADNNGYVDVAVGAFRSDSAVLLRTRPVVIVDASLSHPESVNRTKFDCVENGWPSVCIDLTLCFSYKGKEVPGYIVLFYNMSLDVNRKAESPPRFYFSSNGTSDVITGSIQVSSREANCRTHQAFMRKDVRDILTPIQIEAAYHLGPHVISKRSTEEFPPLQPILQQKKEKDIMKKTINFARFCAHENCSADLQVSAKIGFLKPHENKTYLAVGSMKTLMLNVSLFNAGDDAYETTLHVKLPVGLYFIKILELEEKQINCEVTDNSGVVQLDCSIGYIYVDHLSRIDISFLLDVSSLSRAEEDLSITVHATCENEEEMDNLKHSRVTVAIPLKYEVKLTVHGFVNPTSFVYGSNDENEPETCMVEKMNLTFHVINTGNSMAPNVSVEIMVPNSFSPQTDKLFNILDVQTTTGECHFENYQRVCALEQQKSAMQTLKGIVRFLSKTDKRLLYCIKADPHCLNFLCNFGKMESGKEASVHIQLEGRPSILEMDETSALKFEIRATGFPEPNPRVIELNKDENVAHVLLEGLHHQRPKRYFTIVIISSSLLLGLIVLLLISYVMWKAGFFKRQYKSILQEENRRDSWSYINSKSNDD

[8] = superoxide lowering in aged yeast cells, pilot screen, validation compound set (AID 2706;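 active = superoxide response below 65% of plate, a cut near 3 SD across the whole screen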;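 note: yeast exposed to compound for one week at 30 degrees C before staining; 100% = mean of all compound wells on the same plate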); details: S. cerevisiae aging, superoxide DHE fluorescence; at 10 µM; stronger effect = lower value
[9] = biological target: Beta-adrenergic receptor kinase 1 (Homo sapiens) (UniProt P25098); test: GRK2 binders displacing RNA aptamer, biochemical, validation, human GRK2, bead flow cytometry (AID 488806;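 active = aptamer binding inhibition above 30%, about 3 SD of noise from non-fluorescent compounds; inactive = inhibition at or below 30%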); details: bead-bound GRK2, FAM-aptamer displacement, at 10 µM, stronger effect = higher value
Beta-adrenergic receptor kinase 1 (Homo sapiens), sequence (P25098 whole entry, looked up): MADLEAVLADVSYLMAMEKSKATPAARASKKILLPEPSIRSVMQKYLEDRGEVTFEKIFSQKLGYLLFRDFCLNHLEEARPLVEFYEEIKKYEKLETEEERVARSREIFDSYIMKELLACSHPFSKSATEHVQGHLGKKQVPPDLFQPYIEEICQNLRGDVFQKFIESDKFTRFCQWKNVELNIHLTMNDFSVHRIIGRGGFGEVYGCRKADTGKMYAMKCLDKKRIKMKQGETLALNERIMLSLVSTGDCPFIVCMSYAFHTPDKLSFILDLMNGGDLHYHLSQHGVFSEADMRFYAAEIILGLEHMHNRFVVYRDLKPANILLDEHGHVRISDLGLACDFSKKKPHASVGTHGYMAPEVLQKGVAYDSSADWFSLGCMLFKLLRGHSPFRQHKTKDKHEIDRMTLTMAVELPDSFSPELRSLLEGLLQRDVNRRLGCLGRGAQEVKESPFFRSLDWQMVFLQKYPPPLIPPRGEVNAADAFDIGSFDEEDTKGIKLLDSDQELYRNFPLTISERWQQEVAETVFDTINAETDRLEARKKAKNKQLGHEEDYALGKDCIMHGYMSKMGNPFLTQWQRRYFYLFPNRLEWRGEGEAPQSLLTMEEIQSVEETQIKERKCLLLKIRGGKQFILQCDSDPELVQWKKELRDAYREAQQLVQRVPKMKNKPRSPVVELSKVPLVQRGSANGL

[10] = biological target: Beta-2 adrenergic receptor (Homo sapiens) (UniProt P07550); test: beta2AR agonists driving receptor internalization, pilot screen, cell-based, FAP fluorogen, flow cytometry, validation set (AID 504459;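 active = percent response above 42, roughly 3 SD of non-fluorescent test compounds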;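 note: agonist-driven loss of surface beta2AR via internalization measured by FAP dye flow cytometry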); details: Am2.2-beta2AR cells, FAP surface receptor flow cytometry; at 10 µM; stronger effect = higher value
Beta-2 adrenergic receptor (Homo sapiens), sequence (P07550 whole entry, looked up): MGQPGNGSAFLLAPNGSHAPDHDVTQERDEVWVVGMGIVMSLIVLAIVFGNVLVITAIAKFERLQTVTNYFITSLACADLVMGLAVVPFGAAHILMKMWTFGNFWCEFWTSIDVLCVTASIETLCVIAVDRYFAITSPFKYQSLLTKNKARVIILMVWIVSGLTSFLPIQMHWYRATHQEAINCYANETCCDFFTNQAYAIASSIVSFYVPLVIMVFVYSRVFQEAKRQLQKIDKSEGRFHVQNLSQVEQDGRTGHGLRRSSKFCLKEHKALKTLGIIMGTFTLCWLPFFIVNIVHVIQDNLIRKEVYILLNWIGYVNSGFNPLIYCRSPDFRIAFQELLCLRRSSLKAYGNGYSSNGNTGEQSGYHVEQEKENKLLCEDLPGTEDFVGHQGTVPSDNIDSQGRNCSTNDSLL

[11] = biological target: AP-2 complex subunit beta (Homo sapiens) (UniProt P63010); test: inhibitors of arrestin peptide binding to AP2, pilot screen, biochemical, validation set, GST-AP2 beads, flow cytometry (AID 504541;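 active = inhibition above 54%, about 3 SD of non-fluorescent compounds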;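 note: AP2 carries R879A mutation and is captured from E. coli lysate; bead-bound FITC arrestin peptide fluorescence measuring arrestin peptide binding to AP2; 0% = DMSO wells and 100% = excess unlabeled arrestin peptide control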); details: FITC arrestin peptide, at 10 µM, stronger effect = higher value, AP2 beta2 appendage fragment, R879A mutant
AP-2 complex subunit beta (Homo sapiens), sequence (P63010 whole entry, looked up, the tested form may be a part, one chain of several): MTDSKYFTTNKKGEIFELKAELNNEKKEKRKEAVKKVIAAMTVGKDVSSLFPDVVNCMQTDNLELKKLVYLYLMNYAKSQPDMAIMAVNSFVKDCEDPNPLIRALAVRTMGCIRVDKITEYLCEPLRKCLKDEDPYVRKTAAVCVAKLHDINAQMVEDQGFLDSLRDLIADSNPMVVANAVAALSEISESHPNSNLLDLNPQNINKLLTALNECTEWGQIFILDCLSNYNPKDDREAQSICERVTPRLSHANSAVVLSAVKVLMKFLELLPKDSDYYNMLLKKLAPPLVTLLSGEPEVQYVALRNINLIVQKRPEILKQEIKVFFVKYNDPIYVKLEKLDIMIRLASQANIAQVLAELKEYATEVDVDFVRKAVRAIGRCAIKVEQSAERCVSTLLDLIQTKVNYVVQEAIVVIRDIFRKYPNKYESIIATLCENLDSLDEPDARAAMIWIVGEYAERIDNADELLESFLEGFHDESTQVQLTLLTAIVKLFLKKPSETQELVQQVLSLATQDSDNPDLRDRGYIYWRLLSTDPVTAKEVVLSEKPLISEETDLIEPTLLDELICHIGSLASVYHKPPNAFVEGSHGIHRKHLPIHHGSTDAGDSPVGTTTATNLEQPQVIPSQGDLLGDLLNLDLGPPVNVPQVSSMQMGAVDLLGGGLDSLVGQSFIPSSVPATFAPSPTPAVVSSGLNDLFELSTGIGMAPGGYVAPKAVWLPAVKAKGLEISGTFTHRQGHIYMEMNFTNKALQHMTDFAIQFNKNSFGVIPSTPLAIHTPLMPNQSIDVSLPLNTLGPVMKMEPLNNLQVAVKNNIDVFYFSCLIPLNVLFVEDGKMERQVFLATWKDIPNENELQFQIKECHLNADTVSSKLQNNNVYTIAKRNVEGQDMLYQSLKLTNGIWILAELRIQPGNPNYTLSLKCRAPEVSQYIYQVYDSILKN

[12] = yeast V-ATPase proton transport modulators, S. cerevisiae, pHLuorin, HTS validation (AID 504600; in the data active = response above about 15%;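 note: plate controls were DMSO for no effect and reference compound for full effect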); details: S. cerevisiae pHLuorin cytosolic pH, at 10 µM, stronger effect = higher value
[13] = test system: anti-desmoglein-3 scFv antibody binding to human DSG3; test: inhibitors of anti-DSG3 scFv binding to DSG3, pilot screen, biochemical, validation compound set, bead-based, flow cytometry (AID 588368); details: Protein G beads, DSG3-Fc, scFv-GFP binding, at 10 µM, stronger effect = lower value;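 note: signal is the median channel fluorescence of bead-bound GFP antibody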
[14] = inhibitors of fungal efflux pumps CDR1, CDR2, MDR1, pilot screen, validation compound set, multiplex, phenotypic (AID 588506;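 active = efflux inhibition above 0.42, the validation set average plus 4 SD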;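 note: Nile Red retained in cells so higher fluorescence means more efflux inhibition; 0 = negative control wells and 1 = enniatin B 25 µM full block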); details: S. cerevisiae pump-expressing triplex, Nile Red efflux flow cytometry; at 10 µM; stronger effect = higher value; the pumps come from Candida albicans
[15] = biological target: ATP-binding cassette sub-family B member 6 (Homo sapiens) (UniProt Q9NP58); test: ABCB6 transporter inhibitors, pilot screen, K562-ABCB6 cells, flow cytometry, validation set (AID 588550;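 active = inhibition above the screen-wide mean plus 3 SD, about 51%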;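 note: 0% = DMSO wells and 100% = benzethonium chloride 70 µM positive control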); details: K562-ABCB6 porphyrin accumulation, 1 h, at 10 µM, stronger effect = higher value
ATP-binding cassette sub-family B member 6 (Homo sapiens), sequence (Q9NP58 whole entry, looked up): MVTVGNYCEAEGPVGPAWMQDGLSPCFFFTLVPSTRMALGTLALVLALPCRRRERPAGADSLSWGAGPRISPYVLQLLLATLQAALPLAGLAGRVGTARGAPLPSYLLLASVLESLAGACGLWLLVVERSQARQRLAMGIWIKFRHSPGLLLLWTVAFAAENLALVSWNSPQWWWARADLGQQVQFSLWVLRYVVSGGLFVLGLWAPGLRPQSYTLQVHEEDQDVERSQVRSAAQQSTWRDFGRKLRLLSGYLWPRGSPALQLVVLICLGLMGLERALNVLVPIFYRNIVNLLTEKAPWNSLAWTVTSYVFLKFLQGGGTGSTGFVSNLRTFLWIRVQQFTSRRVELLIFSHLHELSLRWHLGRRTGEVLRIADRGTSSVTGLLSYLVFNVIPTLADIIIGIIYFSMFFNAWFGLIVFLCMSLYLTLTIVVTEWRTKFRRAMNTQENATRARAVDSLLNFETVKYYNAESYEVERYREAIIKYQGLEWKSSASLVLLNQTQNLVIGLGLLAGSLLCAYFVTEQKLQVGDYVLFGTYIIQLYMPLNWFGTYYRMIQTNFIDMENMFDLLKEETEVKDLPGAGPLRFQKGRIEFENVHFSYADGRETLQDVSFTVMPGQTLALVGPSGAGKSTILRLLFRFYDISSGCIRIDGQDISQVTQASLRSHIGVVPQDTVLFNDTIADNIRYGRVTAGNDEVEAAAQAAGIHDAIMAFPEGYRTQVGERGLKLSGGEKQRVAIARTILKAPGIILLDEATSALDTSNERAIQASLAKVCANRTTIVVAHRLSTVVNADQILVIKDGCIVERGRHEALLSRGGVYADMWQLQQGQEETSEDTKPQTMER

[16] = promoters of myeloid differentiation in arrested cells, primary screen, cell-based, GFP/MAC1 double positive, flow cytometry, validation set (AID 588685;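 active = differentiation response of at least 50%, scaled between solvent and reference control, from cells with both markers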;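 note: compound exposure lasts four days before antibody staining and flow analysis; 0% = DMSO wells and 100% = 5 µM fulvestrant positive control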); details: ER-HoxA9 marrow cells, stronger effect = higher value, normalized: vehicle 0, fulvestrant 100

| SMILES | percent of DMSO control GFP [1] | GFP response vs DMSO [2] | percent response of DMSO control [3] | GFP response vs DMSO [4] | GFP response, % of DMSO [5] | double positive events [6] | vesicle binding response [6] | inhibition [7] | superoxide response (% of plate) [8] | aptamer binding inhibition [9] | response [10] | inhibition [11] | response [12] | binding (% of control) [13] | efflux inhibition (fraction of control) [14] | inhibition [15] | differentiation response [16] |
| --- | --- | --- | --- | --- | --- | --- | --- | --- | --- | --- | --- | --- | --- | --- | --- | --- | --- |
| C[C@]12CCC3C(CC=C4C[C@@H](O)CC[C@@]43C)C1CCC2[C@]1(C)CCC(=O)O1 (stereo partly drawn) | 102% (inactive) | 97.4% (inactive) | 109% (inactive) | 84.6% (inactive) | 95.7% (inactive) | 57% | 164% (inactive) | 0.94% (inactive) | 100% (inactive) | 4% (inactive) | 1.67% (inactive) | -4.51% (inactive) | -0.48% (inactive) | 103% (inactive) | 0.48 (active) | 9% (inactive) | -15.2% (inactive) |
| CC(C)c1ccc(OCc2ccc(C(=O)O)o2)cc1 | 105% (inactive) | 102% (inactive) | 109% (inactive) | 91.5% (inactive) | 93.7% (inactive) | 87.7% | 313% (inactive) | 11% (inactive) | 107% (inactive) | 15% (inactive) | 5.55% (inactive) | 2.53% (inactive) | 13.4% (inactive) | 98.3% (inactive) | -0.16 (inactive) | 2% (inactive) | -7.5% (inactive) |
| NC(N)=NC(N)=Nc1ccc2ccccc2c1 | 102% (inactive) | 97.4% (inactive) | 104% (inactive) | 85.4% (inactive) | 95.8% (inactive) | 58.7% | 183% (inactive) | 3.67% (inactive) | 106% (inactive) | 1% (inactive) | 18% (inactive) | 16% (inactive) | -3.32% (inactive) | 97.8% (inactive) | -0.21 (inactive) | -3% (inactive) | -0.8% (inactive) |
| CCCCCCCCNC(C)C(O)c1ccc(SC(C)C)cc1 (stereo not drawn) | 93.5% (inactive) | 130% (inactive) | 102% (inactive) | 85.3% (inactive) | 92.2% (inactive) | 38.1% | 47.2% (active) | -12% (inactive) | 115% (inactive) | -13% (inactive) | 10.9% (inactive) | 15.9% (inactive) | -2.14% (inactive) | 109% (inactive) | -0.17 (inactive) | 11% (inactive) | 2.46% (inactive) |
| O=C1CC[C@@H](CN(Cc2ccccc2)Cc2cn[nH]c2-c2cc3ccccc3o2)N1 | 101% (inactive) | 108% (inactive) | 99.6% (inactive) | 110% (inactive) | 114% (inactive) | 63.1% | 198% (inactive) | -4.52% (inactive) | 93.3% (inactive) | 5% (inactive) | 40.3% (inactive) | 2.07% (inactive) | 3.87% (inactive) | 101% (inactive) | 0.38 (inactive) | 1% (inactive) | -7.94% (inactive) |
| O=c1nc2sc3ccccc3n2c(=O)n1-c1ccc(Cl)cc1 | 105% (inactive) | 97.2% (inactive) | 108% (inactive) | 96.6% (inactive) | 99.7% (inactive) | 64.1% | 232% (inactive) | -12.9% (inactive) | 110% (inactive) | -3% (inactive) | -10.3% (inactive) | -5.72% (inactive) | 1.03% (inactive) | 96.4% (inactive) | -0.14 (inactive) | 11% (inactive) | 3.18% (inactive) |
| CC(=O)N(CCC(Cc1ccccc1)c1ccc2c(c1)OCO2)Cc1ccc(Cl)cc1 (stereo not drawn) | 93.9% (inactive) | 113% (inactive) | 103% (inactive) | 79.2% (inactive) | 92.2% (inactive) | 59.9% | 165% (inactive) | -9.06% (inactive) | 102% (inactive) | -1% (inactive) | -1.43% (inactive) | -8.25% (inactive) | -2% (inactive) | 104% (inactive) | 0.05 (inactive) | 6% (inactive) | -3.28% (inactive) |
| Cc1ccc2c(c1)C1CN(C)CCC1N2S(=O)(=O)c1ccc(Oc2ccc([N+](=O)[O-])cc2)cc1 (stereo not drawn) | 104% (inactive) | 103% (inactive) | 106% (inactive) | 91.5% (inactive) | 97% (inactive) | 56.7% | 153% (inactive) | 2.93% (inactive) | 97.8% (inactive) | -7% (inactive) | 25.2% (inactive) | -1.46% (inactive) | 10.4% (inactive) | 105% (inactive) | 0.085 (inactive) | -4% (inactive) | -14.8% (inactive) |
| CCOC(=O)C(NC(C)=O)C(O)c1ccc([N+](=O)[O-])cc1 (stereo not drawn) | 99.5% (inactive) | 105% (inactive) | 85.3% (inactive) | 124% (inactive) | 99.2% (inactive) | 57.3% | 211% (inactive) | -3.16% (inactive) | 103% (inactive) | 0% (inactive) | 4.84% (inactive) | -1.65% (inactive) | -1.89% (inactive) | 99.7% (inactive) | -0.21 (inactive) | 6% (inactive) | 32.8% (inactive) |
